Of roughly 7,900 targets only a part is listed; those with a hit were picked by preference. About 0.6% of all pairs of compound and target were hits.

Sequence of UniProt P29084 (P29084 whole entry, looked up): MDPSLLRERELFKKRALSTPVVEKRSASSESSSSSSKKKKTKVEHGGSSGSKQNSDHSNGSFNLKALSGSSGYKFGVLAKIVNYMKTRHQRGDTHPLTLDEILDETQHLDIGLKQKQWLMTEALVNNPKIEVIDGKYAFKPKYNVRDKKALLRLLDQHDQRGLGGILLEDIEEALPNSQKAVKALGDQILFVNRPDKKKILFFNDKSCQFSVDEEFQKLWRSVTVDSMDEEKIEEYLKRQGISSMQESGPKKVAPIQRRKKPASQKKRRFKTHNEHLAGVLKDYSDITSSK
Sequence of UniProt Q86VS8 (Q86VS8 whole entry, looked up): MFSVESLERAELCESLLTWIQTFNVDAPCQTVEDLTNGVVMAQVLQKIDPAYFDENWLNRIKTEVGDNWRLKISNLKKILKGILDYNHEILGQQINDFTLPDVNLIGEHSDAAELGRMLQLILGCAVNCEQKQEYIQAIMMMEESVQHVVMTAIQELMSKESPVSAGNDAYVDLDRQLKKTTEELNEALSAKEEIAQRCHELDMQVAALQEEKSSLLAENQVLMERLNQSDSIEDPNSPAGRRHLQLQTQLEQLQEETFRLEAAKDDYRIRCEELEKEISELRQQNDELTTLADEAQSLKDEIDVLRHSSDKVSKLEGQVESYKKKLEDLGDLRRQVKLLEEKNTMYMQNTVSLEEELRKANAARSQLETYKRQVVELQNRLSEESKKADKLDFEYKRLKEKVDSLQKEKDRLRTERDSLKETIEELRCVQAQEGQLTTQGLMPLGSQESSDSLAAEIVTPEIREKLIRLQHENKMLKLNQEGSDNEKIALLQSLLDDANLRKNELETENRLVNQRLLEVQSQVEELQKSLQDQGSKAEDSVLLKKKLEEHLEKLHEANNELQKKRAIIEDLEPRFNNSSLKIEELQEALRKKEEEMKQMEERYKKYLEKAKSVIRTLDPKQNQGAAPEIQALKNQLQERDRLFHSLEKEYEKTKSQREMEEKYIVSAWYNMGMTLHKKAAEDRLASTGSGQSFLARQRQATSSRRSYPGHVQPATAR
Sequence of UniProt P60520 (P60520 whole entry, looked up): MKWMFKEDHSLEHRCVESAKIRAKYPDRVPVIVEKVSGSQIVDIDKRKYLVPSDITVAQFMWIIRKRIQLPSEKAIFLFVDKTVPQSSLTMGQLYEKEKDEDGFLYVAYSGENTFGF
Sequence of UniProt Q9UBN7 (Q9UBN7 whole entry, looked up): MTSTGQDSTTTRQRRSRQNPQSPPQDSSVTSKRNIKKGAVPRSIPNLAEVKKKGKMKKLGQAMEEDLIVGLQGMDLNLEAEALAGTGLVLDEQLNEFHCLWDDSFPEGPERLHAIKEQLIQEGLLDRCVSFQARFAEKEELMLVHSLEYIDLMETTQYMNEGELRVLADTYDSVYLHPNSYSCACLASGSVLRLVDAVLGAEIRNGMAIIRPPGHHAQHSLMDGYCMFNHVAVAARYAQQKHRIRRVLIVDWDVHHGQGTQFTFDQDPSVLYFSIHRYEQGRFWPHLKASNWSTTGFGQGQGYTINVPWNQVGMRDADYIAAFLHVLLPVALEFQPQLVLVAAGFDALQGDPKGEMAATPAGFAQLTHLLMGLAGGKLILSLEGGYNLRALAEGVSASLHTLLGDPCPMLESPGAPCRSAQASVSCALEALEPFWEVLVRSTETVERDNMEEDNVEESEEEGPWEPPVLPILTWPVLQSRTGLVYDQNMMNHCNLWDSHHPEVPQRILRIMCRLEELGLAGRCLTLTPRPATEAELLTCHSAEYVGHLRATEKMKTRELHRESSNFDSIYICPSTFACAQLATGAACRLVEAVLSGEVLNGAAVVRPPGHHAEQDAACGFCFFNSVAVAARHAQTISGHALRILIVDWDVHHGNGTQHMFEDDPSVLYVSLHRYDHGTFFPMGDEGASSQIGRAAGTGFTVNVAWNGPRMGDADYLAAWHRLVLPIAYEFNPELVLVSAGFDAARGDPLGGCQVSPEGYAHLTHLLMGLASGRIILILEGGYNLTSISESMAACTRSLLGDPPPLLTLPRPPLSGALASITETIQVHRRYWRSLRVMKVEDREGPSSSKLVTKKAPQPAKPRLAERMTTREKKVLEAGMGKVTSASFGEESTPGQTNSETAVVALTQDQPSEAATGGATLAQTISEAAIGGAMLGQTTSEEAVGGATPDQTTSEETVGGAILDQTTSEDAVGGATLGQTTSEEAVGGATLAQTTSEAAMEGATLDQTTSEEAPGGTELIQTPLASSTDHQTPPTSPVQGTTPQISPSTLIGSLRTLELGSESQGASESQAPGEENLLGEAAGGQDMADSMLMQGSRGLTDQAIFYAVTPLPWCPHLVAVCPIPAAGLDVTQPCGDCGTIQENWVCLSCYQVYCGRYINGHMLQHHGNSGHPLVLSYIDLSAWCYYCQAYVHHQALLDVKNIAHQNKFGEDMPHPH
Sequence of UniProt P21333 (P21333 whole entry, looked up): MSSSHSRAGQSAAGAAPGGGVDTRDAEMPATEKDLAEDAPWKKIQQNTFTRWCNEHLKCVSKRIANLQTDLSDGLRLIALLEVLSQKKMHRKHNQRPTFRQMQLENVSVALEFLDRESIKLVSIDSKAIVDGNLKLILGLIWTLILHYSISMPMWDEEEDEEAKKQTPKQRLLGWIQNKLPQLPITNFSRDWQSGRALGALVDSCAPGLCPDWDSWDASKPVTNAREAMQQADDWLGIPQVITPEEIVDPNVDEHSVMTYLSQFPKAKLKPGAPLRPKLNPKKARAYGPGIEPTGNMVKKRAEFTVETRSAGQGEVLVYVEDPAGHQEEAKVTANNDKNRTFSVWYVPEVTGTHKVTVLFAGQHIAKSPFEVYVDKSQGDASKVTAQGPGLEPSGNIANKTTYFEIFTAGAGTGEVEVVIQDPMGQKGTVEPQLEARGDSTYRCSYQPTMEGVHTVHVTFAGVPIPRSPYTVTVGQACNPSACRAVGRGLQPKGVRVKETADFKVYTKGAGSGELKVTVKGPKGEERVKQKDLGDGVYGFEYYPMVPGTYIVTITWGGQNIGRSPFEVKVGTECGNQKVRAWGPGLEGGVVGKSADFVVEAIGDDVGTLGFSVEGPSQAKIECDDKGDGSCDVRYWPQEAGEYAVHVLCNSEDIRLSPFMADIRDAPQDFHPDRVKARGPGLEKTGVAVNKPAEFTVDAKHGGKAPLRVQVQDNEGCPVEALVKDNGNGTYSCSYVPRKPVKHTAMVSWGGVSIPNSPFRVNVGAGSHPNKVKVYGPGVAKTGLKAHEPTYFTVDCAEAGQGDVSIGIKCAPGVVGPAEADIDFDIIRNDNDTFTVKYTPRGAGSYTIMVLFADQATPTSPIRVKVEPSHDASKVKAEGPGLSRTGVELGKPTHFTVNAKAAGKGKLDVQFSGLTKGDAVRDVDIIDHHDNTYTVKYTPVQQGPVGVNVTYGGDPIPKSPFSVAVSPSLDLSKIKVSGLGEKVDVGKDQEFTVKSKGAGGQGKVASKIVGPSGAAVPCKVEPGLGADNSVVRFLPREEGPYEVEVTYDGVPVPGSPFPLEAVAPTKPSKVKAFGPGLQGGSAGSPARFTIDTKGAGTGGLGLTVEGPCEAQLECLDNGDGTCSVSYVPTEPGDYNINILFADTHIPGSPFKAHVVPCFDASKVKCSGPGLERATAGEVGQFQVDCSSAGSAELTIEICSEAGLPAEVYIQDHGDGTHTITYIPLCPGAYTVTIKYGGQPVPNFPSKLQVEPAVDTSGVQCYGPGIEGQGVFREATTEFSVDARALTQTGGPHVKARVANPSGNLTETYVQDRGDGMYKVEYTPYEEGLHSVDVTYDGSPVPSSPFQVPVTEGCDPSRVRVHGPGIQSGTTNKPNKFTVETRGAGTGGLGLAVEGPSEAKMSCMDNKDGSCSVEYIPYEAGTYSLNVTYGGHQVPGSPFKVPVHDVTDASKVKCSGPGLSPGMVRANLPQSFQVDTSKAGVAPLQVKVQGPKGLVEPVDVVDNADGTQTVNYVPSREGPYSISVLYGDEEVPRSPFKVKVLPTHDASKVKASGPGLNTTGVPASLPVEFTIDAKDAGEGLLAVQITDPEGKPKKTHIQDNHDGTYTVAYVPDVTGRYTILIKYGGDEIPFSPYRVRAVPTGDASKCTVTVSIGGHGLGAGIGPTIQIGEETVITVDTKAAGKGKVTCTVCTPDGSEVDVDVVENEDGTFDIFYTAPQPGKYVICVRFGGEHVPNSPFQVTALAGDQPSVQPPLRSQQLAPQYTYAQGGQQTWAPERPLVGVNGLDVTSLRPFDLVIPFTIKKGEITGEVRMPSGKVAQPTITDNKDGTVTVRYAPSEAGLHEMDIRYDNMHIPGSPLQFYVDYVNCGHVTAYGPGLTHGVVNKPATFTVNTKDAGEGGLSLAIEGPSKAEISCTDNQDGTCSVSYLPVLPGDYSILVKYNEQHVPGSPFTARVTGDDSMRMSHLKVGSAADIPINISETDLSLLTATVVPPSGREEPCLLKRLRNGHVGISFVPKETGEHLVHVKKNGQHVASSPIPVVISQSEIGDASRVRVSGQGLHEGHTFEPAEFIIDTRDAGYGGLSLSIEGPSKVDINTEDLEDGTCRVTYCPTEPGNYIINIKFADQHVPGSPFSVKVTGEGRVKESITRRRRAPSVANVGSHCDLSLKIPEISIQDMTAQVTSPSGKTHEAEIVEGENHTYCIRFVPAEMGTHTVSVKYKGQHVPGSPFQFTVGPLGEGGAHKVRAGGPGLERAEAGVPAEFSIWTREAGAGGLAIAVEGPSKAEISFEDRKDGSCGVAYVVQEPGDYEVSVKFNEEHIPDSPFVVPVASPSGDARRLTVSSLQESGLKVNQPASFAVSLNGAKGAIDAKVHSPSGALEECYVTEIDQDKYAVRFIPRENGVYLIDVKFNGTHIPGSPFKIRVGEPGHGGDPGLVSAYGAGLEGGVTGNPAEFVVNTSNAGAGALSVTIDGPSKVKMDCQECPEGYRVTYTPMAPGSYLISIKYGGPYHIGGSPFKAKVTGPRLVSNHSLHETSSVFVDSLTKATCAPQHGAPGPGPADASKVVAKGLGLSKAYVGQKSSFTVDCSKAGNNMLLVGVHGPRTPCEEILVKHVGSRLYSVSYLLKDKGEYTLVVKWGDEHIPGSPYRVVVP
Sequence of UniProt P63218 (P63218 whole entry, looked up): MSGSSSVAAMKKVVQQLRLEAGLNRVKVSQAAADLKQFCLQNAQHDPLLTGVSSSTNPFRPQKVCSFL

Compound in the test: c1cn2cc(-c3ccc4cn[nH]c4c3)nc(Nc3ccc(N4CCOCC4)cc3)c2n1 [entospletinib]
The experiment in a line: log2 fold change, soluble protein after heating vs DMSO (PISA); higher = thermal stabilisation; K562 cells, 10 uM, 30 min; active = over 0.2 and 3.5 SD of the protein, either way, in both replicates (recomputed). In outline: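 K562 cells at 2×10^6 cells/mL were given 10 μM compound for 30 min. Aliquots then went through 3 min of heating across 48°C-58°C, were pooled, and were extracted in PBS with 0.5% NP-40 at 4°C, and the supernatant after 21,000xg for 90 min was quantified by TMTpro 16plex LC-MS/MS with channel sums equalised. Thermal stability relative to control samples, from duplicates, is given as log2 fold change.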
In the case of HK2 (UniProt P52789), the log2 fold change is -0.54 (active).
For HBZ (UniProt P02008), the log2 fold change was 0.009 (inactive).
Take FLNA (UniProt P21333): the log2 fold change was 0.062 (inactive).
With FARS2 (UniProt O95363) the figure was 0.011 (inactive).
With GSK3A (UniProt P49840) the figure was -0.028 (inactive); with GEMIN2 (UniProt O14893), 0.002 (inactive); with GABPA (UniProt Q06546), -0.01 (inactive).
In the case of GOLGB1 isoform 2 (UniProt Q14789), the log2 fold change is 0.058 (inactive).
In the case of HSPA8 (UniProt E9PK54), the log2 fold change was -0.212 (inactive).
For FKBP4 (UniProt Q02790) the value was -0.019 (inactive); for GSTO1 (UniProt P78417), -0.046 (inactive); for HMG20A (UniProt Q9NP66), -0.049 (inactive).
As to FCF1 (UniProt Q9Y324), the log2 fold change is -0.269 (inactive).
For GGA2 (UniProt Q9UJY4) the value was -0.117 (inactive); for GEMIN5 (UniProt Q8TEQ6), 0.058 (inactive); for GTF2E2 (UniProt P29084), -0.011 (inactive).
For GALNT1 (UniProt Q10472) the value was 0.01 (inactive).
As for GTF3C5 isoform 3 (UniProt Q9Y5Q8), the log2 fold change is 0.226 (inactive).
On to IFRD2 isoform 2 (UniProt Q12894), for which the log2 fold change is 0.29 (inactive).
With GUSB (UniProt P08236) the figure was 0.11 (inactive); with GAPVD1 isoform 6 (UniProt Q14C86), 0.045 (inactive).
Consider HDAC6 (UniProt Q9UBN7), for which the log2 fold change was 0.034 (inactive).
In the case of HMOX2 (UniProt P30519), the log2 fold change is 0.014 (inactive).
As to GHDC (UniProt Q8N2G8), the log2 fold change was 0.038 (inactive).
Consider FERMT3 (UniProt Q86UX7), for which the log2 fold change is -0.005 (inactive).
As to FANCI (UniProt Q9NVI1), the log2 fold change is -0.013 (inactive).
Take HADHB (UniProt P55084): the log2 fold change was 0.006 (inactive).
As for HBA1 (UniProt P69905), the log2 fold change was 0.042 (inactive).
With GYG1 (UniProt P46976), the log2 fold change is 0.643 (active).
Consider GSTP1 (UniProt P09211), for which the log2 fold change is -0.03 (inactive).
On to FBXO6 (UniProt Q9NRD1), for which the log2 fold change was -0.055 (inactive).
Take GMEB2 (UniProt Q9UKD1): the log2 fold change is 0.072 (inactive).
For GNG5 (UniProt P63218) the value was 0.062 (inactive); for GOLGA8R (UniProt I6L899), -0.056 (inactive); for GCSH (UniProt P23434), 0.037 (inactive).
Regarding HOOK3 (UniProt Q86VS8), the log2 fold change was 0.025 (inactive).
Take GABARAPL2 (UniProt P60520): the log2 fold change was -0.032 (inactive).
Regarding GTF2A1 (UniProt P52655), the log2 fold change was 0.051 (inactive).
IFI30 (UniProt P13284): the log2 fold change is -0.032 (inactive).
